SMILES strings stand for the structures. Several values for one entry are separate records, joined by “and”; a condition that tells them apart may be missing. Equal entries are not always repeated. Structures can show the parent of a compound that is named as a salt. ± gives the standard deviation of the averaged measurements.

The subject of assay [1] is Molm13. The assay can be described thus: cell viability relative to DMSO control (bortezomib = 0%); higher = less growth inhibition. The settings on record: 10 nM; 72 h. The method, boiled down:
(§1)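 Viability was determined with CellTiter-Glo luminescence. Acute myeloid leukemia cells (1000 per well, 50 µL) were exposed for 72 h to 679 approved and investigational compounds at a single 10 nM dose in 384-well plates. Percentages came from per-plate linear regression, setting DMSO-treated wells to 100% and positive-control-treated wells to 0%.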

Assay [2] deals with Mv4-11. The description is as above. The note with it: 10 nM; 72 h. The procedure, abridged:
as §1

As for `CNC(=O)CN1CCC(Oc2cc3c(Nc4cccc(Cl)c4F)ncnc3cc2OC)CC1` [AZD8931 (Sapitinib)], the cell viability (usually a read-out of living cells in per cent, often relative to untreated cells) in assay [1] was found to be 104 ± 6.3%; in assay [2], 116 ± 4.9%.
`Cc1cc(Nc2cc(N3CCN(C)CC3)nc(/C=C/c3ccccc3)n2)n[nH]1`: the values for the cell viability in assay [1] and in assay [2] were 89.6 ± 1.1% and 105 ± 9.9%, respectively.
For `COc1cc2c(Nc3ccc(NC(=O)c4ccccc4)cc3)ncnc2cc1OCCCN1CCOCC1`, the cell viability in assay [1] worked out at 87.8 ± 50%; in assay [2], 120 ± 19%.
On to `C[C@@H]1O[C@@H](OC[C@H]2O[C@@H](Oc3c(-c4ccc(O)c(O)c4)oc4cc(O)cc(O)c4c3=O)[C@H](O)[C@@H](O)[C@@H]2O)[C@H](O)[C@H](O)[C@H]1O` [Rutin], for which the cell viability in assay [1] was found to be 103 ± 1.5%; in assay [2], 113.3 ± 0.28%.
For `Cc1ccc(CNc2ncnc3ccc(-c4ccc(CO)o4)cc23)o1` the same measures were 118 ± 2% and 107 ± 12%.
As for `CCN(CC)CC(=O)Nc1c(C)cccc1C` [Lidocaine Hydrochloride hydrate], the values for the cell viability in assay [1] and in assay [2] were 111 ± 18% and 113 ± 8.3%, respectively.
`CC(=O)/C(C)=N/O` [2,3-Butanedione 2-Monoxime]: the cell viability in assay [1] was 79.4 ± 21%; in assay [2], 119 ± 7.6%.
The corresponding values for `COc1cc2ncnc(Oc3ccc(CC(=O)Nc4cnn(C(C)C)c4)cc3)c2cc1OC` are 24.8 ± 4.2% and 29.8 ± 2.1%.
Take `CCS(=O)(=O)c1cccc(-c2cc(C(=O)NC3CCN(C)CC3)c(C)c3[nH]c4ncc(C)cc4c23)c1`: the cell viability in assay [1] was 75.1 ± 5.3%; in assay [2] it was 90.6 ± 3.5%.
The corresponding values for `CN(C)C/C=C/C(=O)Nc1cc2c(Nc3ccc(F)c(Cl)c3)ncnc2cc1O[C@H]1CCOC1` [Afatinib (BIBW2992) Dimaleate] are 108 ± 11% and 102 ± 7.5%.
For `O=c1oc2c(O)c(O)cc3c(=O)oc4c(O)c(O)cc1c4c23` [Ellagic acid] the same measures were 92.5 ± 28% and 99.5 ± 11%.
As for `CC(=O)c1c(C)c2cnc(Nc3ccc(N4CCNCC4)cn3)nc2n(C2CCCC2)c1=O`, the cell viability in assay [1] is 89.3% and 111%; in assay [2], 105% and 111%.
Consider `O=C(Nc1ccccc1C(=O)NC1CCCCNC1=O)c1cc2ccccc2s1` (stereo unspecified), for which the cell viability in assay [1] amounted to 98.3 ± 4.7%; in assay [2], 103 ± 1.5%.
For `N#Cc1ccc2[nH]c(O)c(-c3ccc(CN4CCOCC4)cn3)c2c1` the same measures were 112 ± 0.85% and 106 ± 5.3%.
The corresponding values for `Cc1cc(Nc2cc(CN3CCOCC3)c3nc(C)c(Cc4ccc(Cl)cc4F)n3n2)n[nH]1` are 82.5 ± 8.9% and 113 ± 2%.
Regarding `CC(C)n1nc(-c2ccc3oc(N)nc3c2)c2c(N)ncnc21`, the results for the cell viability in assay [1] and in assay [2] were 89.4 ± 12% and 86.16 ± 0.51%, respectively.
The corresponding values for `O=C(Nc1ccc(CN2CCOCC2)cc1)c1ccc(-c2cccc(Cl)c2)o1` are 113 ± 2.9% and 120 ± 6%.
As to `COc1ccc(CNC(=O)Nc2ncc([N+](=O)[O-])s2)cc1`, the cell viability in assay [1] was determined as 107 ± 7.3%; in assay [2], 114 ± 15%.
For `CS(=O)(=O)CCNCc1ccc(-c2ccc3ncnc(Nc4ccc(OCc5cccc(F)c5)c(Cl)c4)c3c2)o1` the same measures were 103 ± 8.2% and 108 ± 9%.
For `C=CC(=O)Nc1cc2c(Nc3ccc(F)c(Cl)c3)ncnc2cc1OCCCN1CCOCC1` [Canertinib (hydrochloride)] the same measures were 93.9 ± 14% and 103 ± 7.2%.
The corresponding values for `O=C1c2ccccc2C(=O)C1c1ccccc1` [Phenylindione] are 95.7 ± 6.6% and 114 ± 1.8%.
As for `CNC(=O)Nc1cc(Oc2cncc(C)c2)c(-c2ccc(OCC(C)(C)O)nc2)cn1`, the results for the cell viability in assay [1] and in assay [2] were 101.5 ± 0.58% and 101 ± 6.8%, respectively.
For `CC(C)n1cnc2c(NCc3ccccc3)nc(NCCCO)nc21` [Bohemine] the same measures were 95.3 ± 4.3% and 103 ± 13%.
For `COc1cc(N2CCOCC2)ccc1Nc1ncc(F)c(Nc2ccccc2NS(C)(=O)=O)n1` the same measures were 98.1 ± 5.6% and 111 ± 4.2%.
The corresponding values for `CCCCCCCCCCCCCC#CC(=O)[C@@H]1COC(C)(C)N1C(=O)OC(C)(C)C` are 108 ± 11% and 132 ± 1.6%.
`Cc1cc(Nc2nc(N[C@@H](C)c3ccc(F)cc3)c(C#N)cc2F)n[nH]1`: the cell viability turned out to be 123 ± 7.3% in assay [1] and 99.4 ± 3.3% in assay [2].
On to `CC1(C)OC(=O)C=C[C@]2(C)[C@H]3CC[C@@]4(C)[C@H](c5ccoc5)OC(=O)[C@H]5O[C@]54[C@]3(C)C(=O)C[C@@H]12` [Obacunone], for which the cell viability turned out to be 108 ± 7.3% in assay [1] and 109 ± 19% in assay [2].
For the molecule `CNCCNS(=O)(=O)c1cccc2cnccc12` [H-8 (hydrochloride)], the cell viability in assay [1] turned out to be 106 ± 12%; in assay [2], 108 ± 7.2%.
The corresponding values for `O=C1NC(=O)/C(=C/c2ccc3c(c2)OC(F)(F)O3)S1` are 102 ± 18% and 104 ± 34%.
As to `CC(C)(C)n1nc(Cc2cccc3ccccc23)c2c(N)ncnc21`, the cell viability in assay [1] came to 106 ± 29%; in assay [2] it was 106 ± 3%.
For `C=CC(=O)Nc1cc(Nc2nccc(-c3cn(C)c4ccccc34)n2)c(OC)cc1N(C)CCN(C)C`, the results for the cell viability in assay [1] and in assay [2] were 107 ± 17% and 114 ± 3.5%, respectively.
In the case of `Cc1ccc([N+](=O)[O-])cc1S(=O)(=O)N(C)/N=C/c1cnc2ccc(Br)cn12` [PIK-75 (hydrochloride)], the results for the cell viability in assay [1] and in assay [2] were 94.7 ± 11% and 92.2 ± 7.8%, respectively.
Consider `CCN(CC)CCNC(=O)c1c(C)[nH]c(/C=C2\C(=O)Nc3ccc(F)cc32)c1C` [Sunitinib Malate], for which the results for the cell viability in assay [1] and in assay [2] were 83.1 ± 1.1% and 97.8 ± 4.2%, respectively.
For `CN(c1ccccc1CNc1nc(Nc2ccc3c(c2)CC(=O)N3)ncc1C(F)(F)F)S(C)(=O)=O` the same measures were 112 ± 25% and 96.4 ± 15%.
The corresponding values for `Cc1cc(N)c2ccccc2[n+]1CCCCCCCCCC[n+]1c(C)cc(N)c2ccccc21` [Dequalinium chloride] are 92.3 ± 15% and 96.3 ± 16%.
The corresponding values for `C[C@]1(O)C[C@@H](c2nc(-c3ccc4ccc(-c5ccccc5)nc4c3)c3c(N)nccn32)C1` [OSI-906 (Linsitinib)] are 118 ± 12% and 116 ± 12%.
As to `Cc1cccc(-c2[nH]c(C(C)(C)C)nc2-c2ccc3c(c2)OCO3)n1`, the cell viability in assay [1] stood at 118 ± 26%; in assay [2], 107 ± 20%.
Turning to `CC(C)CCN1c2nc(Nc3cc(F)c(O)c(F)c3)ncc2N(C)C(=O)C1C` (stereo unspecified), the cell viability stood at 100 ± 14% in assay [1] and 114 ± 6.3% in assay [2].
For `CO[C@H]1C[C@@H]2CC[C@@H](C)[C@@](O)(O2)C(=O)C(=O)N2CCCC[C@H]2C(=O)O[C@H]([C@H](C)C[C@@H]2CC[C@@H](O)[C@H](OC)C2)CC(=O)[C@H](C)/C=C(\C)[C@@H](O)[C@@H](OC)C(=O)[C@H](C)C[C@H](C)/C=C/C=C/C=C/1C` [Rapamycin (Sirolimus)], the cell viability in assay [1] is 34.4 ± 8.5%; in assay [2], 43.3 ± 15%.
Take `N#C/C(=C\c1ccc(O)c(O)c1)C(=O)NCc1ccccc1` [AG-490 (Tyrphostin B42)]: the results for the cell viability in assay [1] and in assay [2] were 103 ± 5.9% and 105 ± 1.8%, respectively.
`Nc1ncnc2c1c(I)cn2[C@@H]1O[C@H](CO)[C@@H](O)[C@H]1O` [5-Iodotubercidin]: the values for the cell viability in assay [1] and in assay [2] were 92.65 ± 0.91% and 87.1 ± 4.9%, respectively.
`CNC(=O)c1ccccc1Nc1cc(Nc2ccc(N3CCOCC3)cc2OC)ncc1C(F)(F)F`: the cell viability in assay [1] stood at 105 ± 16%; in assay [2] it was 109 ± 25%.
With `Cn1cc(C2=C(c3cn(CCCN)c4ccccc34)C(=O)NC2=O)c2ccccc21` [Bisindolylmaleimide VIII (acetate)], the results for the cell viability in assay [1] and in assay [2] were 111 ± 18% and 119 ± 26%, respectively.
In the case of `CONC(=O)c1ccccc1Nc1cc(Nc2cc(C)nn2C(C)C)ncc1Cl`, the cell viability amounted to 105 ± 9.6% in assay [1] and 105 ± 1.3% in assay [2].
`C[C@H](NC(=O)/C(C#N)=C/c1cccc(Br)n1)c1ccccc1`: the cell viability in assay [1] came to 103 ± 0.31%; in assay [2] it was 99.3 ± 5.6%.
On to `Oc1c2ccccc2c2c3c(cccc13)N=N2`, for which the cell viability in assay [1] was 114% and 102%; in assay [2], 103% and 104%.
Turning to `Cc1cn(-c2cc(NC(=O)c3ccc(C)c(Nc4nccc(-c5cccnc5)n4)c3)cc(C(F)(F)F)c2)cn1` [Nilotinib (AMN-107)], the figures for the cell viability in assay [1] and in assay [2] were 108 ± 9% and 112 ± 16%, respectively.
For `O=C(O)c1ccc(Nc2ncc3c(n2)-c2ccc(Cl)cc2C(c2c(F)cccc2F)=NC3)cc1` the same measures were 107 ± 1.3% and 107 ± 3.6%.

Values taken from the supplement of paper PMC8699584.
